This passage reports Potency, outcome and activity change, negative = inhibition results from PubChem BioAssay (NCATS).

Test [1] can be described thus: Validation screen for inhibitors of Lassa infection (AID 463096). Also: potency is read from the fitted curve at half-maximal effect. As to activity change, negative = inhibition: % is scaled to controls: 0 for no effect and ±100 for the full control effect.
A short description of test [2]: Inducers of the Endoplasmic Reticulum Stress Response (ERSR) in human glioma: Validation (AID 504836; active = well fitted curve in the direction sought with a large enough effect; an effect the other way counts as inactive or inconclusive; also: 0% is about no effect). In a few lines:
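Stably transfected U87-MG glioma cells carrying a GRP78-based luciferase sensor; 16 h compound incubation. Luminescence end-point read 10 min after Bright-Glo addition at room temperature.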

A short description of test [3]: qHTS for Inhibitors of the Functional Ribonucleoprotein Complex (vRNP) of Lassa (LASV) Arenavirus: LASV Primary Screen - GLuc reporter signal (AID 1347082; calls by dose curve; tested in HEK293 reporter line; also: % is scaled to controls: 0 for no effect and ±100 for the full control effect; nearly all actives have a fitted effect of over 60% in size). In general terms: Quantitative high-throughput screening tests each substance at several concentrations.
Test [4] can be described thus: qHTS for Inhibitors of the Functional Ribonucleoprotein Complex (vRNP) of Lymphocytic Choriomeningitis Arenaviruses (LCMV): Viability assay - alamar blue signal for LCMV Primary Screen (AID 1347085; calls by dose curve; tested in HEK293 reporter line; also: nearly all actives have a fitted effect of over 80% in size; also: potency is read from the fitted curve at half-maximal effect).
The target in test [5] is Nucleoprotein (Lymphocytic choriomeningitis virus (strain Armstrong)) (UniProt P09992). Description: qHTS for Inhibitors of the Functional Ribonucleoprotein Complex (vRNP) of Lymphocytic Choriomeningitis Arenaviruses (LCMV): LCMV Primary Screen - GLuc reporter signal (AID 1347086). Also: % is scaled to controls: 0 for no effect and ±100 for the full control effect; nearly all actives have a fitted effect of over 70% in size.
Test [6] has as its target Alpha-galactosidase (Coffea arabica) (UniProt Q42656). Description: Counterscreen for Glucocerebrosidase Inhibitors: qHTS Assay for Coffee Bean alpha-Galactosidase at pH 4.5 (AID 957; active = well fitted curve in the direction sought with a large enough effect; an effect the other way counts as inactive or inconclusive;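 also: plate controls were enzyme alone for no effect and no enzyme for full effect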). In a few lines: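 Coffee bean alpha-galactosidase 2 nM, substrate 4-MU-alpha-Gal 80 uM, pH 4.5 citrate/Tween-20, 20 min RT. Cpd titration 0.7 nM–77 uM. Stop pH 10, fluorescence 365/440 nm; Hill-equation AC50.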

The target is the same in test [7]. In words: Counterscreen for Glucocerebrosidase Inhibitors: qHTS Assay for Coffee Bean alpha-Galactosidase at pH 5.9 (AID 998; active = well fitted curve in the direction sought with a large enough effect; an effect the other way counts as inactive or inconclusive;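 also: plate controls were uninhibited enzyme for no effect and no-enzyme basal signal for full effect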). Summed up:
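Green coffee bean enzyme (2 nM) with 4-methylumbelliferyl alpha-D-galactopyranoside (80 uM) in 50 mM citric acid, 0.005% Tween-20, pH 5.9, 20 min at room temperature; compounds 0.7 nM–77 uM. Stopped at pH 10, fluorescence Ex365/Em440; Hill-fit AC50.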

A short description of test [8]: Cytotoxicity counterscreen for inhibitors of SARS-CoV-2 cell entry (AID 1645845). Also: nearly all actives have a fitted effect of over 50% in size. Also: potency is read from the fitted curve at half-maximal effect. Summed up: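 HEK293-ACE2 cells (Expi293F stably expressing human ACE2) seeded overnight, then compound for 1 h plus 48 h at 37C. Viability as ATP content by luminescence; normalized to wells with cells and media-only wells.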
Background: Counterscreens check selectivity or assay interference.

The nature of test [9]: Primary qHTS to identify inhibitors of SARS-CoV-2 cell entry (AID 1645846). Also: nearly all actives have a fitted effect of over 45% in size. Also: potency is read from the fitted curve at half-maximal effect. Particulars: activity change, negative = inhibition: at 57.1 µM (top of the series) unless noted. Summed up:
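Using luciferase-reporting pseudoviruses carrying Wuhan-Hu-1 spike, the screen tracks entry into stably ACE2-expressing cells over 48 hr. Activity is expressed relative to spike particles versus particles lacking any fusion protein.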

The nature of test [10]: Primary qHTS for inhibitors of SARS-S pseudo-typed particle cell entry (AID 1479145). Also: potency is read from the fitted curve at half-maximal effect; nearly all actives have a fitted effect of over 45% in size.
The nature of test [11]: Primary qHTS for Huh7 cytotoxicity: counterscreen for inhibitors of MERS-S pseudotyped particle cell entry (AID 1479147). Also: % is scaled to controls: 0 for no effect and ±100 for the full control effect. Conditions: outcome: dose series up to 57.1 µM unless noted.
Test [12] in a line: Primary qHTS for Vero E6 cytotoxicity: counterscreen for inhibitors of SARS-S pseudo-typed particle cell entry (AID 1479150). Also: % is scaled to controls: 0 for no effect and ±100 for the full control effect. Particulars: outcome: dose series up to 57.1 µM unless noted.
Test [13] is described as follows: VSVG counterscreen qHTS to identify inhibitors of SARS-CoV-2 cell entry (AID 1645847). Also: potency is read from the fitted curve at half-maximal effect; nearly all actives have a fitted effect of over 65% in size. In a few lines:
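Entry of VSV-G pseudotyped particles into human ACE2-expressing HEK293 cells was measured by luciferase luminescence 48 h after infection, with compound added 1 h beforehand.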

Records with an inconclusive call do not appear. Calls of active or inactive are those of the source. Unless noted, calls follow the shape of the full dose curve.

Nucleoprotein (Lymphocytic choriomeningitis virus (strain Armstrong)), sequence (P09992 whole entry, looked up): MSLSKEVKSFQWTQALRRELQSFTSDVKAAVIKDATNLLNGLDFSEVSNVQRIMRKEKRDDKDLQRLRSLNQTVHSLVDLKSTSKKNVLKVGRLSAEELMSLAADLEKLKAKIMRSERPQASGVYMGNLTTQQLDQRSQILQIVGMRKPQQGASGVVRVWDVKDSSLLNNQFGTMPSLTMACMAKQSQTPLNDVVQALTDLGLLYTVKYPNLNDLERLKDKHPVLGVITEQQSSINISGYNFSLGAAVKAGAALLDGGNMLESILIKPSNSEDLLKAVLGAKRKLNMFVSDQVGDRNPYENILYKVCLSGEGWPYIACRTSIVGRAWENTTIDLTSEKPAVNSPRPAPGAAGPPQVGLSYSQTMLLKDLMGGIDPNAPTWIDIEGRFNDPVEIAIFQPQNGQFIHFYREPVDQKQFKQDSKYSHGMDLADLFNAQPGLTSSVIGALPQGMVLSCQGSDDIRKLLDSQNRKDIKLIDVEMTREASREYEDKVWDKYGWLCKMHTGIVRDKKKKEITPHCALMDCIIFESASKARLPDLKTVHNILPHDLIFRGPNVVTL
Alpha-galactosidase (Coffea arabica), sequence (Q42656 whole entry, looked up): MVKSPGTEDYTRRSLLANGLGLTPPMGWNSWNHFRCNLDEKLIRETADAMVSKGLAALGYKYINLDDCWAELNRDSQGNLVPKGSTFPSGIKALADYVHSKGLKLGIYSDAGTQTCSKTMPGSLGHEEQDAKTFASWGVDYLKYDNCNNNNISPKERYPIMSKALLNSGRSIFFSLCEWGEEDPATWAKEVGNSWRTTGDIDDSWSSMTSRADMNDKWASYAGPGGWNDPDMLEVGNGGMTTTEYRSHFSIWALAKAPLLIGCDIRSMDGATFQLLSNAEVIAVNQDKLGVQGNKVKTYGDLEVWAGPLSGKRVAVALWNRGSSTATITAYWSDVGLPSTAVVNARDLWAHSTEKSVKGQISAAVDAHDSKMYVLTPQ

Turning to `CCCCCC(O)c1cccc(OCc2ccc3ccccc3n2)c1` (centres undefined), the Potency result in [1], in test [3], in [4] and in test [5] was “inactive” in each case. The compound was called inactive in test [2].
Consider `CCCC(=O)NCCc1c2n(c3ccc(OC)cc13)CCCc1ccccc1-2`, for which the result in test [6], in [7] and in [2] was inactive. Further, the Potency entry in test [1], in [3] and in test [4] was “inactive” in each case.
On to `C=CC(=O)Nc1cccc(Sc2nc(Nc3ccc(N4CCN(C)CC4)cc3)ncc2Cl)c1`, for which the Potency entry in test [3], in [4] and in test [5] was “inactive” throughout. In addition, the Potency is 8.91 µM (active) in [8] and 3.98 µM (active) in test [9].
Turning to `COc1cc(OC)c2c(c1Cl)O[C@@]1(C2=O)[C@H](C)CC(=O)C[C@@H]1OC`, the Potency result in [3] and in test [5] was “inactive” throughout.
`COc1cc2nccc(Oc3ccc(NC(=O)NC4CC4)c(Cl)c3)c2cc1C(N)=O`: the Potency entry in test [3] and in test [8] was “inactive” each time. Besides, the results for the Potency in test [4], in test [10] and in test [13] were 19.3 µM (active), 3.55 µM (active) and 19.2 µM (active), respectively. In addition, the outcome in test [11] and in test [12] was inactive. Moreover, the activity change, negative = inhibition in test [9] is -21.3%.
Take `Nc1nc(NCCNc2ncc(-n3ccnc3)c(-c3ccc(Cl)cc3Cl)n2)ccc1[N+](=O)[O-]`: the Potency result in test [3] and in test [8] was “inactive” in each case. In addition, the Potency in test [4] was 15.3 µM (active). Moreover, the activity change, negative = inhibition in [9] was -29.7%.
Regarding `CC(C)(C)NC(=O)Nc1cccc(Nc2ncc(F)c(NC(C)(C)CO)n2)c1`, the Potency entry in test [3] and in test [5] was “inactive” throughout.
As for `COc1cc2ncnc(Nc3cccc(Cl)c3)c2cc1OC`, the compound was classed as inactive in [6], in [7] and in [2]. For the same compound, the Potency result in test [1], in test [3], in test [4] and in test [5] was “inactive” throughout. The activity change, negative = inhibition in test [9] came to 0.792%.
In the case of `CC(N)(Cc1ccc(O)c(O)c1)C(=O)O` (centres undefined), the Potency entry in test [1], in test [3], in [4] and in test [5] was “inactive” in each case. Besides, the compound was called inactive in [2].
Consider `O=C1NCc2c1c1c3ccccc3[nH]c1c1[nH]c3ccccc3c21`, for which the Potency result in test [3] and in test [5] was “inactive” each time.
Consider `CN(C)CCc1cc2c(c3c1ccc1ccccc13)OCO2`, for which the Potency entry in [3] and in test [5] was “inactive” throughout.
Turning to `OCc1ccc(-c2nn(Cc3ccccc3)c3ccccc23)o1`, the compound was classed as inactive in test [7] and in test [2]. For the same compound, the Potency in test [1] was 4.47 µM (active). Moreover, the Potency entry in test [3], in test [4] and in test [5] was “inactive” each time. For the same compound, in test [9], the activity change, negative = inhibition was -87.6%.
For the compound `C=C1C(=CC=C2CCC[C@]3(C)[C@@H]([C@H](C)CCCC(C)(C)O)CC[C@@H]23)C[C@@H](O)C[C@@H]1O`, the Potency entry in [3] and in test [5] was “inactive” each time.
On to `O=C(O)Cc1ccc(O)c(O)c1`, for which the outcome in [6], in [7] and in test [2] was inactive. In addition, the Potency entry in [3], in test [4] and in [5] was “inactive” each time.
